Values without a mark were called inactive. The list shows a part of the results. Activity calls are given as the source filed them.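 Rule for the calls, unless noted: active = mean inhibition over triplicates exceeding the hit threshold derived in the original primary screen (cut at about 11% in these data); inactive = the rest.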
Test: compounds suppressing VP16-driven luciferase signal – cell-based, luminescence, high throughput, counter-screen for LRH-1 inverse agonist project (AID 651615; in the data active = inhibition above about 33%)
Settings: Gal4-VP16 luciferase reporter cells, at 3.6 µM, stronger effect = higher value

| Compound | inhibition |
| --- | --- |
| Cc1nnsc1C(=O)NC1CCCc2c1cnn2-c1ccc(C(C)(C)C)cc1 (configuration not stated) | 50.6% (active) |
| CN(C)c1ccc2nc3ccc(=[N+](C)C)cc-3sc2c1 | 52.9% (active) |
| COc1ccc(NS(=O)(=O)c2ccc3c(c2)OCCO3)cc1OC | 35.5% (active) |
| CC(C)(C)C(=O)/C(=C/c1cccc([N+](=O)[O-])c1)n1cncn1 | 83.7% (active) |
| O=C(Nc1ccc(Br)cn1)C1CCN(S(=O)(=O)c2cccs2)CC1 | 45.3% (active) |
| COc1ccc(/C=C/C(=O)O)cc1O | 2.63% |
| N#Cc1cccc(C=C(C(=O)c2ccccc2)c2ccccc2)c1 | 32.6% (active) |
| COc1ccc(NC(=O)/C(Cl)=C(/Cl)S(=O)Cc2ccccc2)cn1 (configuration not stated) | 94.5% (active) |
| CC(C)(C)C(=O)/C(=C\c1cccc([N+](=O)[O-])c1)n1cncn1 | 85% (active) |
| CCN(Cc1ccc(OC)c(F)c1)C(=O)CCl | 21.3% |
| O=C(N/N=C/c1ccc([N+](=O)[O-])s1)c1cccnc1 | 7.08% |
| CCc1cc(-c2nnn(CCC3COCCO3)c2CC)ccc1-c1cn(Cc2ccc3ccccc3c2)nn1 (configuration not stated) | 39.4% (active) |
| C=CC(=O)N1C/C(=C/c2ccc(Cl)cc2)C(=O)/C(=C\c2ccc(Cl)cc2)C1 | 65.8% (active) |

Test: reduced OD of V66 E. coli with T4 gene 2 phage – absorbance, RecBCD inhibitor project, confirmation (AID 651982)
Settings: E. coli V66 + T4 2- phage, growth OD; at 11.9 µM; stronger effect = higher value

| Compound | inhibition |
| --- | --- |
| CC1=C(C/C=C(\C)CCCC(C)CCCC(C)CCCC(C)C)C(=O)c2ccccc2C1=O (configuration not stated) | 0.32% |
| S=C(NCC1COc2ccccc2O1)Nc1ccc(Br)cc1 (configuration not stated) | 4.21% |
| CCN1CCN(C(=O)N[C@@H](C(=O)N[C@@H]2C(=O)N3C(C(=O)O)=C(CSc4nnnn4C)CS[C@H]23)c2ccc(O)cc2)C(=O)C1=O | 99.8% (active) |
| CCn1cc(C(=O)NCCO)c(=O)c2cc(F)c(N3CCN(C)CC3)cc21 | 103% (active) |
| Cc1ccc(NC(=O)Nc2nnc(-c3ccncc3)s2)cc1 | 2.33% |
| CC(=O)NC(c1cccs1)c1cc(Br)c2cccnc2c1O (configuration not stated) | 10.7% |
| CC1(C(=O)NS(=O)(=O)c2ccccc2)CCN1C(=O)C/C=C/c1ccccc1 (configuration not stated) | -4.38% |
| CCCCC(=O)NC(c1ccc(OC)c(OC)c1)c1ccc2cccnc2c1O (configuration not stated) | 13.9% (active) |
| CCNC(=S)N(CCc1c(C)[nH]c2ccc(C)cc12)Cc1ccco1 | -0.28% |
| CCN1CCN(c2nc(Nc3cc(OC)ccc3OC)nc(Nc3cc(OC)ccc3OC)n2)CC1 | -0.69% |
| Cc1ccc(-c2cnc(C(O)c3cc(Cl)cc(Cl)c3)[nH]2)cc1 (configuration not stated) | 12.2% (active) |
| NC1=NC(=O)C(Cc2cccc(Cl)c2Cl)S1 (configuration not stated) | 0.33% |
| O=C1c2ccccc2C2=Nc3ccccc3SC(c3ccccc3F)C12 (configuration not stated) | 8.51% |
| CC(C)(C)C(=O)Nc1c(Br)c(C2CC2)nn1-c1ccccc1 | -0.86% |
| COc1cccc(C(O)c2ncc(-c3ccc4ccccc4c3)[nH]2)c1 (configuration not stated) | 7.6% |
| C=CCNC(=O)CSc1nc2sc(C)c(C)c2c(=O)[nH]1 | -1.59% |
| C=CCn1c(=O)c(C(=O)NCc2ccc3c(c2)OCO3)c(O)c2ccccc21 | 4.97% |

Test: bacterial growth inhibition – absorbance, high throughput, counter-screen for RecBCD inhibitor project (AID 651983; in the data active = inhibition above about 20%;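 note: E. coli strain V66 grown with compound alone and no phage infection; 0% = bacteria with DMSO vehicle only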)
Settings: E. coli viability, absorbance (OD) growth; at 11.9 µM; stronger effect = higher value

| Compound | inhibition |
| --- | --- |
| CC1=C(C/C=C(\C)CCCC(C)CCCC(C)CCCC(C)C)C(=O)c2ccccc2C1=O (configuration not stated) | 0.53% |
| S=C(NCC1COc2ccccc2O1)Nc1ccc(Br)cc1 (configuration not stated) | 5.21% |
| CCN1CCN(C(=O)N[C@@H](C(=O)N[C@@H]2C(=O)N3C(C(=O)O)=C(CSc4nnnn4C)CS[C@H]23)c2ccc(O)cc2)C(=O)C1=O | 101% (active) |
| CCn1cc(C(=O)NCCO)c(=O)c2cc(F)c(N3CCN(C)CC3)cc21 | 104% (active) |
| Cc1ccc(NC(=O)Nc2nnc(-c3ccncc3)s2)cc1 | 3.97% |
| CC(=O)NC(c1cccs1)c1cc(Br)c2cccnc2c1O (configuration not stated) | 16.4% |
| CC1(C(=O)NS(=O)(=O)c2ccccc2)CCN1C(=O)C/C=C/c1ccccc1 (configuration not stated) | -3.55% |
| CCCCC(=O)NC(c1ccc(OC)c(OC)c1)c1ccc2cccnc2c1O (configuration not stated) | 17.6% |
| CCNC(=S)N(CCc1c(C)[nH]c2ccc(C)cc12)Cc1ccco1 | -0.24% |
| CCN1CCN(c2nc(Nc3cc(OC)ccc3OC)nc(Nc3cc(OC)ccc3OC)n2)CC1 | -0.86% |
| Cc1ccc(-c2cnc(C(O)c3cc(Cl)cc(Cl)c3)[nH]2)cc1 (configuration not stated) | 16.9% |
| NC1=NC(=O)C(Cc2cccc(Cl)c2Cl)S1 (configuration not stated) | 0.21% |
| O=C1c2ccccc2C2=Nc3ccccc3SC(c3ccccc3F)C12 (configuration not stated) | 8.52% |
| CC(C)(C)C(=O)Nc1c(Br)c(C2CC2)nn1-c1ccccc1 | -0.19% |
| COc1cccc(C(O)c2ncc(-c3ccc4ccccc4c3)[nH]2)c1 (configuration not stated) | 10.9% |
| C=CCNC(=O)CSc1nc2sc(C)c(C)c2c(=O)[nH]1 | -0.91% |
| C=CCn1c(=O)c(C(=O)NCc2ccc3c(c2)OCO3)c(O)c2ccccc21 | 6.78% |

Reference: PubChem BioAssay
